# Records with an inconclusive call do not appear. A call without a number means that no potency is given here. Active and inactive are the calls of the source. The call rests on the fitted dose curve; in most records, active means well fitted curve in the direction sought with a large enough effect; inconclusive means small, poorly fitted or top-dose-only effect, or another doubt; inactive means no such curve, though single readings can be large; an effect the other way counts as inactive or inconclusive.
# How the values were obtained:
# [1] = qHTS of pediatric cancer cell lines to identify multiple opportunities for drug repurposing: Primary screen for Saos-2 cells (AID 1347097); further: nearly all actives have a fitted effect of over 40% in size; further: potency means the concentration at half of the fitted maximal effect
# Method in brief: (§1)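 Quantitative HTS format: each compound titrated (MIPE 11 points from 0.78 nM, NPC 8 points from 0.59 nM) onto cells plated 5 hours earlier. After 48 h at 37 degrees C, CellTiter-Glo luminescence was recorded.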
# [2] = qHTS of pediatric cancer cell lines to identify multiple opportunities for drug repurposing: Primary screen for SK-N-SH cells (AID 1347098); further: nearly all actives have a fitted effect of over 65% in size; further: potency means the concentration at half of the fitted maximal effect
# Method in brief: (§2)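 Cells (500-1,000/well) rested 5 h, then received compounds for 48 h; metabolically active cells were measured by CellTiter-Glo luminescence. Final concentrations spanned up to 46 µM (MIPE, 11-point) or 0.59 nM-46 µM (NPC, 8-point) in primary screens, 11-point in follow-ups.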
# [3] = qHTS of pediatric cancer cell lines to identify multiple opportunities for drug repurposing: Primary screen for LAN-5 cells (AID 1347100); further: potency means the concentration at half of the fitted maximal effect
# Method in brief: (§3)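 Viability after 48 h compound treatment at 37C, 500-1,000 cells/well, read as ATP luminescence with CellTiter-Glo. Primary screens used 11-point (MIPE, 0.78 nM-46 µM) or 8-point (NPC, 0.59 nM-46 µM) final concentrations; follow-up screens used 11-point dilutions.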
# [4] = qHTS of pediatric cancer cell lines to identify multiple opportunities for drug repurposing: Primary screen for BT-12 cells (AID 1347101); further: nearly all actives have a fitted effect of over 25% in size; further: potency means the concentration at half of the fitted maximal effect
# Method in brief: as §2
# [5] = qHTS of pediatric cancer cell lines to identify multiple opportunities for drug repurposing: Primary screen for Rh18 cells (AID 1347102); further: nearly all actives have a fitted effect of over 65% in size; further: potency means the concentration at half of the fitted maximal effect
# Method in brief: as §3
# [6] = qHTS of pediatric cancer cell lines to identify multiple opportunities for drug repurposing: Primary screen for OHS-50 cells (AID 1347103); further: nearly all actives have a fitted effect of over 40% in size; further: potency means the concentration at half of the fitted maximal effect
# Method in brief: as §2
# [7] = qHTS of pediatric cancer cell lines to identify multiple opportunities for drug repurposing: Primary screen for RD cells (AID 1347104); further: nearly all actives have a fitted effect of over 55% in size; further: potency means the concentration at half of the fitted maximal effect
# Method in brief: as §1
# [8] = qHTS of pediatric cancer cell lines to identify multiple opportunities for drug repurposing: Primary screen for MG 63 (6-TG R) cells (AID 1347105); further: nearly all actives have a fitted effect of over 50% in size; further: potency means the concentration at half of the fitted maximal effect
# Method in brief: as §1
# [9] = qHTS of pediatric cancer cell lines to identify multiple opportunities for drug repurposing: Primary screen for control Hh wild type fibroblast cells (AID 1347106);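 further: series mostly up to about 46 µM; a drop in luminescence marks cytotoxicity and a rise apparent proliferation; nearly all actives have a fitted effect of over 55% in size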
# Method in brief: as §3
# [10] = qHTS of pediatric cancer cell lines to identify multiple opportunities for drug repurposing: Primary screen for Rh30 cells (AID 1347107); further: series mostly up to about 46 µM; nearly all actives have a fitted effect of over 75% in size
# Method in brief: as §3
# [11] = qHTS of pediatric cancer cell lines to identify multiple opportunities for drug repurposing: Primary screen for Rh41 cells (AID 1347108); further: nearly all actives have a fitted effect of over 70% in size; further: potency means the concentration at half of the fitted maximal effect
# Method in brief: as §1
# [12] = qHTS of pediatric cancer cell lines to identify multiple opportunities for drug repurposing: Primary screen for NB1643 cells (AID 1347099); further: nearly all actives have a fitted effect of over 50% in size
# Method in brief: as §1
# [13] = qHTS of pediatric cancer cell lines to identify multiple opportunities for drug repurposing: Confirmatory screen for A673 cells (AID 1347110); further: nearly all actives have a fitted effect of over 65% in size; further: potency means the concentration at half of the fitted maximal effect
# Method in brief: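 A673 cells at 500-1,000 cells/well were dosed 5 h after plating, in dilution series up to 46 uM final; primary runs used 8 or 11 points and confirmatory runs used 11 points. Viability was read by CellTiter-Glo luminescence after 48 h, against DMSO and 2.3 uM bortezomib controls.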
# [14] = qHTS of pediatric cancer cell lines to identify multiple opportunities for drug repurposing: Confirmatory screen for TC32 cells (AID 1347118); further: potency means the concentration at half of the fitted maximal effect; nearly all actives have a fitted effect of over 65% in size
# Method in brief: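 Luminescent ATP read-out (CellTiter-Glo) of metabolically active TC32 cells after 48 h exposure. Concentration-response curves came from 11-point (MIPE, 0.78 nM–46 µM) or 8-point (NPC, 0.59 nM–46 µM) primary titrations; follow-up used 11 points.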
# [15] = qHTS of pediatric cancer cell lines to identify multiple opportunities for drug repurposing: Confirmatory screen for MG 63 (6-TG R) cells (AID 1347119); further: nearly all actives have a fitted effect of over 55% in size; further: potency means the concentration at half of the fitted maximal effect
# Method in brief: as §3
# [16] = qHTS of pediatric cancer cell lines to identify multiple opportunities for drug repurposing: Confirmatory screen for NB1643 cells (AID 1347109); further: nearly all actives have a fitted effect of over 45% in size; further: potency means the concentration at half of the fitted maximal effect
# Method in brief: as §3
# [17] = qHTS of pediatric cancer cell lines to identify multiple opportunities for drug repurposing: Confirmatory screen for SK-N-MC cells (AID 1347111);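 further: potency means the concentration at half of the fitted maximal effect; cells exposed to compound for 48 h before the readout; nearly all actives have a fitted effect of over 70% in size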
# Method in brief: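 SK-N-MC cells at 500-1,000 cells/well in growth media were pre-incubated 5 h, then exposed to compounds at 11-point dilutions for 48 h at 37 degrees C, 5% CO2. Viability was read as CellTiter-Glo luminescence.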
# [18] = qHTS of pediatric cancer cell lines to identify multiple opportunities for drug repurposing: Confirmatory screen for BT-12 cells (AID 1347112); further: nearly all actives have a fitted effect of over 55% in size
# Method in brief: as §3
# [19] = qHTS of pediatric cancer cell lines to identify multiple opportunities for drug repurposing: Confirmatory screen for SJ-GBM2 cells (AID 1347116); further: nearly all actives have a fitted effect of over 60% in size
# Method in brief: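 Viability measured as metabolically active cells via CellTiter-Glo luminescence following 48 hours of compound exposure, 11-point dilutions in confirmatory testing. 500-1,000 cells/well plated 5 hours before dosing; controls were DMSO and 2.3 µM bortezomib.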
# [20] = qHTS of pediatric cancer cell lines to identify multiple opportunities for drug repurposing: Confirmatory screen for BT-37 cells (AID 1347117); further: nearly all actives have a fitted effect of over 55% in size; further: potency means the concentration at half of the fitted maximal effect
# Method in brief: as §3
smiles,measurement,setting,value
CNC(=O)NC(O)C(Cl)(Cl)Cl (centres undefined),Potency,[1],inactive
same,Potency,[2],inactive
same,Potency,[3],inactive
same,Potency,[4],inactive
same,Potency,[5],inactive
same,Potency,[6],inactive
same,Potency,[7],inactive
same,Potency,[8],inactive
same,Potency,[9],inactive
same,Potency,[10],inactive
same,Potency,[11],inactive
Nc1ccccc1C(=O)OCC(O)CO (centres undefined),Potency,[1],inactive
same,Potency,[2],inactive
same,Potency,[3],inactive
same,Potency,[4],inactive
same,Potency,[5],inactive
same,Potency,[6],inactive
same,Potency,[7],inactive
same,Potency,[8],inactive
same,Potency,[9],inactive
same,Potency,[10],inactive
same,Potency,[11],inactive
CN1C(=O)CN=C(c2ccccc2)c2cc(Cl)ccc21,Potency,[1],inactive
same,Potency,[2],inactive
same,Potency,[3],inactive
same,Potency,[4],inactive
same,Potency,[7],inactive
same,Potency,[8],inactive
same,Potency,[9],inactive
same,Potency,[10],inactive
same,Potency,[11],inactive
CC(Cc1ccccc1)NCCCCl (centres undefined),Potency,[1],inactive
same,Potency,[2],inactive
same,Potency,[3],inactive
same,Potency,[4],inactive
same,Potency,[5],inactive
same,Potency,[6],inactive
same,Potency,[7],inactive
same,Potency,[8],inactive
same,Potency,[9],inactive
same,Potency,[10],inactive
same,Potency,[11],inactive
CCN(CC)CCOC(=O)C(C)(c1ccccc1)c1ccccc1,Potency,[1],inactive
same,Potency,[2],inactive
same,Potency,[4],inactive
same,Potency,[5],inactive
same,Potency,[7],inactive
same,Potency,[8],inactive
same,Potency,[9],inactive
same,Potency,[10],inactive
COc1cc(CC(C)N)c(OC)cc1Br (centres undefined),Potency,[1],35.7 µM (active)
same,Potency,[12],inactive
same,Potency,[5],inactive
same,Potency,[8],17.9 µM (active)
same,Potency,[10],inactive
COc1ccc(C(=O)N2CCCC2=O)cc1,Potency,[1],inactive
same,Potency,[2],inactive
same,Potency,[3],inactive
same,Potency,[4],inactive
same,Potency,[5],inactive
same,Potency,[6],inactive
same,Potency,[7],inactive
same,Potency,[8],inactive
same,Potency,[9],inactive
same,Potency,[10],inactive
same,Potency,[13],inactive
same,Potency,[14],14.7 µM (active)
same,Potency,[15],29.3 µM (active)
C=CC[C@]1(O)CC[C@H]2[C@@H]3CCC4=CC(=O)CCC4=C3C=C[C@@]21C,Potency,[1],inactive
same,Potency,[2],inactive
same,Potency,[5],inactive
same,Potency,[7],inactive
same,Potency,[8],inactive
same,Potency,[9],inactive
same,Potency,[10],inactive
COC(=O)C1=CCCN(C)C1,Potency,[1],inactive
same,Potency,[2],inactive
same,Potency,[3],inactive
same,Potency,[4],inactive
same,Potency,[5],inactive
same,Potency,[6],inactive
same,Potency,[7],inactive
same,Potency,[8],inactive
same,Potency,[9],inactive
same,Potency,[10],inactive
same,Potency,[11],inactive
same,Potency,[16],inactive
same,Potency,[13],inactive
same,Potency,[17],18.5 µM (active)
same,Potency,[18],inactive
same,Potency,[19],inactive
same,Potency,[20],inactive
same,Potency,[14],10.4 µM (active)
same,Potency,[15],inactive
CC(C)[N+](C)(CCC(C(N)=O)(c1ccccc1)c1ccccc1)C(C)C,Potency,[1],inactive
same,Potency,[2],inactive
same,Potency,[3],inactive
same,Potency,[4],inactive
same,Potency,[5],inactive
same,Potency,[6],inactive
same,Potency,[7],inactive
same,Potency,[8],inactive
same,Potency,[9],inactive
same,Potency,[10],inactive
same,Potency,[11],inactive
CCOC(=O)c1ncn2c1CN(C)C(=O)c1c(I)cccc1-2,Potency,[1],inactive
same,Potency,[2],inactive
same,Potency,[3],inactive
same,Potency,[4],inactive
same,Potency,[5],inactive
same,Potency,[6],inactive
same,Potency,[7],inactive
same,Potency,[8],inactive
same,Potency,[9],inactive
same,Potency,[10],inactive
same,Potency,[11],inactive
O=C(O)c1nn(Cc2ccc(Cl)cc2Cl)c2ccccc12,Potency,[1],inactive
same,Potency,[2],inactive
same,Potency,[3],inactive
same,Potency,[4],inactive
same,Potency,[5],inactive
same,Potency,[6],inactive
same,Potency,[7],inactive
same,Potency,[8],inactive
same,Potency,[9],inactive
same,Potency,[10],inactive
same,Potency,[11],inactive
Clc1ccc(C(OCCN2CCCCC2)c2ccccc2)cc1 (centres undefined),Potency,[1],inactive
same,Potency,[12],inactive
same,Potency,[5],inactive
same,Potency,[6],19.5 µM (active)
same,Potency,[8],inactive
same,Potency,[9],inactive
same,Potency,[10],inactive
CN1C(=O)[C@@H](NC(=O)c2cc3ccccc3[nH]2)N=C(c2ccccc2)c2ccccc21,Potency,[1],10.6 µM (active)
same,Potency,[2],inactive
same,Potency,[4],inactive
same,Potency,[5],inactive
same,Potency,[6],inactive
same,Potency,[8],inactive
same,Potency,[9],inactive
same,Potency,[10],inactive
CC1COC2(c3ccccc3Cl)c3cc(Cl)ccc3NC(=O)CN12 (centres undefined),Potency,[1],inactive
same,Potency,[3],6.68 µM (active)
same,Potency,[5],inactive
same,Potency,[7],inactive
same,Potency,[8],inactive
same,Potency,[9],inactive
same,Potency,[10],inactive
CC(C(O)c1ccccc1)N(C)C/C=C/c1ccccc1 (centres undefined),Potency,[1],inactive
same,Potency,[12],inactive
same,Potency,[3],inactive
same,Potency,[4],inactive
same,Potency,[5],inactive
same,Potency,[7],inactive
same,Potency,[8],inactive
same,Potency,[9],inactive
same,Potency,[10],inactive
same,Potency,[11],inactive
CCCCCCCCCCCC[N+](C)(C)CCOc1ccccc1,Potency,[1],13.3 µM (active)
same,Potency,[2],13.7 µM (active)
same,Potency,[3],23.7 µM (active)
same,Potency,[4],24.6 µM (active)
same,Potency,[5],8.41 µM (active)
same,Potency,[6],4.9 µM (active)
same,Potency,[7],23.7 µM (active)
same,Potency,[9],inactive
same,Potency,[11],16.8 µM (active)
same,Potency,[16],11.7 µM (active)
same,Potency,[13],8.27 µM (active)
same,Potency,[17],7.37 µM (active)
same,Potency,[20],20.8 µM (active)
same,Potency,[14],7.37 µM (active)
same,Potency,[15],20.8 µM (active)
CCN(CC)C(C)C(=O)c1ccccc1 (centres undefined),Potency,[1],inactive
same,Potency,[2],inactive
same,Potency,[3],inactive
same,Potency,[4],inactive
same,Potency,[5],inactive
same,Potency,[6],inactive
same,Potency,[7],inactive
same,Potency,[8],inactive
same,Potency,[9],inactive
same,Potency,[10],inactive
same,Potency,[11],inactive
CCc1cc(OC)c(C[C@H](C)N)cc1OC,Potency,[1],inactive
same,Potency,[12],inactive
same,Potency,[3],inactive
same,Potency,[5],inactive
same,Potency,[6],inactive
same,Potency,[8],inactive
same,Potency,[9],inactive
same,Potency,[10],inactive
CC[C@H](O)C(C[C@H](C)N(C)C)(c1ccccc1)c1ccccc1,Potency,[1],inactive
same,Potency,[12],inactive
same,Potency,[3],inactive
same,Potency,[4],inactive
same,Potency,[5],inactive
same,Potency,[6],inactive
same,Potency,[9],inactive
Oc1ccc2[nH]cc(CCCCN3CC=C(c4ccccc4)CC3)c2c1,Potency,[1],inactive
same,Potency,[12],inactive
same,Potency,[3],11.9 µM (active)
same,Potency,[4],15.5 µM (active)
same,Potency,[6],27.6 µM (active)
same,Potency,[8],inactive
same,Potency,[9],inactive
same,Potency,[10],inactive
same,Potency,[11],inactive
CCOC(=O)C(c1c(O)c2ccccc2oc1=O)c1c(O)c2ccccc2oc1=O,Potency,[1],inactive
same,Potency,[2],inactive
same,Potency,[4],inactive
same,Potency,[5],inactive
same,Potency,[6],inactive
same,Potency,[7],inactive
same,Potency,[8],inactive
same,Potency,[9],inactive
same,Potency,[10],inactive
CC#C[C@]1(O)CC[C@H]2[C@@H]3C[C@H](C)C4=CC(=O)CC[C@]4(C)[C@H]3CC[C@@]21C,Potency,[1],inactive
same,Potency,[2],inactive
same,Potency,[6],19.5 µM (active)
same,Potency,[7],inactive
same,Potency,[8],inactive
same,Potency,[9],inactive
same,Potency,[10],inactive
same,Potency,[11],inactive
CCC(=O)C(CCN(C)C)(c1ccccc1)c1ccccc1,Potency,[1],inactive
same,Potency,[12],inactive
same,Potency,[3],inactive
same,Potency,[7],inactive
same,Potency,[8],inactive
same,Potency,[9],inactive
same,Potency,[10],inactive
same,Potency,[11],inactive
